This excerpt belongs to a sample that is enriched for hits.
Tg IFNy HTS – inhibitors of Toxoplasma gondii growth with IFN-gamma. Toxoplasma gondii growth in IFN-gamma-treated host cells; active compounds read low. activity change, negative = inhibition, % (test concentration not listed). 69,000 compounds, 3.8% hits. AID 1259416; in the data active = activity change below about -70%, passing the limit was not always enough;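 also: host cells are HeLa cells infected with Toxoplasma gondii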
* marks the source's active call; other numbers are inactive results; i = inactive; ! = not active in a repeat.

SMILES | Tg IFNy HTS
Cc1cc(C)c2c(=O)n(Cc3nc(-c4ccccc4Cl)oc3C)c(=O)n(-c3ccccc3)c2n1 | 2
COc1ccc(-c2nc3c(s2)CN(C(=O)Nc2ccc(C)c(C)c2)CC3)cc1 | -95*
N[C@@H]1CC[C@@H](NC(=O)C(=O)c2ccccc2)C1 | 0
CCOC(=O)C(C(=O)C(F)(F)F)C(NC(N)=S)c1ccsc1 (stereo unspecified) | -5
CC1(C)CC(CCN)(c2ccccc2)CCO1 (stereo unspecified) | -52
O=C1c2cccc(O)c2C(=O)c2c(O)cc(CO)cc21 | -62
COCCNc1ccnc(C2COCCN2Cc2ccccc2F)n1 (stereo unspecified) | -5
CS(=O)(=O)N1CCC(n2cc(C(=O)O)cn2)C1 (stereo unspecified) | -1
Cc1ccc(-c2cnc3n2CCN(C)C32CCN(Cc3ccco3)CC2)cc1 | -5
CCOc1cccc(C2c3[nH]c4ccccc4c3CCN2C(=O)c2cccc(C)c2)c1 (stereo unspecified) | -112*
Cc1ccc(S(=O)(=O)Nc2ccc3c(c2)C(=O)N([C@@H](C)CO)C[C@H](C)[C@@H](CN(C)S(=O)(=O)c2cccs2)OCCCC[C@H](C)O3)cc1 | -99*
O=C(CC1CCCC1)N1CCC2(CC1)Nc1ccc(Cl)cc1-n1cccc12 | 59
Cn1nccc1C(=O)N1CCc2c([nH]c3ccccc23)C1c1ccc(Cl)cc1 (stereo unspecified) | -115*
CC1CCN(S(=O)(=O)c2ccc3c(c2)CCC(=O)N3CC(=O)Nc2ccc(C(C)C)cc2)CC1 | -73*
COc1cc(C(=O)NCCc2sc(-c3cccc(C)c3)nc2C)cc(OC)c1OC | i
CO[C@H](C(=O)N(C)C[C@H]1OCc2ccccc2-c2ccccc2C(=O)N([C@@H](C)CO)C[C@@H]1C)c1ccccc1 | -20
C[C@H](CO)N1C[C@H](C)[C@@H](CN(C)S(=O)(=O)c2ccc(Cl)cc2)OCCCC[C@H](C)Oc2ccc(NC(=O)Nc3ccc(C(F)(F)F)cc3)cc2C1=O | -67
C[C@H](CO)N1C[C@H](C)[C@@H](CN(C)C(=O)c2cc(-c3ccccc3)on2)OCc2cnnn2CCCC1=O | 66
O=C(N1CCN(c2nc3ccccc3s2)CC1)N1c2ccccc2Sc2ccccc21 | -18
C[C@@H]1CN([C@@H](C)CO)C(=O)c2cc(NS(=O)(=O)c3cn(C)cn3)ccc2O[C@@H](C)CCCCO[C@@H]1CN(C)C(=O)Nc1ccc(C(F)(F)F)cc1 | 45
CSc1cccc(NC(=O)CN2C(=O)CCc3cc(S(=O)(=O)N4CCCCC4C)ccc32)c1 (stereo unspecified) | -86*
C(=N\NC1=NCCN1)/c1c2ccccc2c(/C=N/NC2=NCCN2)c2ccccc12 | -75*
Cc1ccccc1-c1noc(CNC(C)Cn2cncn2)n1 (stereo unspecified) | 3
CCN1C[C@@H]2C3(CCN(C(=O)C4CCOCC4)CC3)CC[C@]2(C(=O)N2CCCC2)C1 | -32
C=CC(=O)Nc1cccc(Nc2nc(Nc3ccc(NC4CN(CCF)C4)cc3OC)ncc2C(F)(F)F)c1 | 12
SMILES | Tg IFNy HTS
O=C(COc1ccccc1)N1CCC2(CC1)Nc1ccc(Cl)cc1-n1cccc12 | -84*
CNC(=O)[C@@H]1CC2CN(C(=O)c3ccc4c(c3)OCO4)CC2N1C (stereo partly specified) | 0
COC1COC2(CCN(Cc3cccn3C)CC2)C1 (stereo unspecified) | 2
Cc1oc(-c2ccccc2)nc1CN1C(=O)C(O)(c2ccccc2)c2ccccc21 (stereo unspecified) | -36
N#Cc1ccc(-c2ccc3c(c2)[C@H]2[C@H](CCN2C(=O)c2cccnc2)[C@@H](CO)N3)cc1 | 4
Cc1noc(C)c1NC(=O)Nc1ccc2c(c1)C(=O)N([C@H](C)CO)C[C@@H](C)[C@H](CN(C)S(=O)(=O)c1cccs1)OCCCC[C@@H](C)O2 | 90
O=C(O)CC1(CC(=O)Nc2ccc(OC(F)(F)F)cc2)CCCC1 | 36
FC(F)(F)Oc1ccc(OCc2n[nH]c(=S)o2)cc1 | -35
CCc1c(C)sc2c1CCN(Cc1nc(-c3ccc(Cl)cc3)oc1C)C2c1ccccc1 (stereo unspecified) | -25
Cc1cnc(CNC(=O)CSCc2ccccc2Cl)cn1 | 15
CN(C)Cc1cn(CC[C@@H]2CC[C@H](NC(=O)Cc3cccnc3)[C@@H](CO)O2)nn1 | -5
c1cc(-c2ccc(-c3ncnc4ccsc34)cc2)[nH]n1 | -82*
CCc1[nH]nc2c1C(c1ccncc1Cl)CC(=O)N2 (stereo unspecified) | -51
CCN(CC)CCNc1ccc(CO)c2sc3ccccc3c(=O)c12 | -97*!
CCn1c(=O)c(-c2nc(-c3ccc(OC(C)C)cc3)no2)c(O)c2ccccc21 | 40
CCCCN(C(=O)CN1CCN(c2nccs2)CC1)C1CCS(=O)(=O)C1 (stereo unspecified) | -8
C[C@H](CO)N1C[C@H](C)[C@H](CN(C)C(=O)Nc2cccc3ccccc23)Oc2c(NC(=O)C3CCOCC3)cccc2C1=O | 11
Cc1nc(COCC2CN(C)Cc3ncn(C)c32)cs1 (stereo unspecified) | 40
OC(COc1ccc(F)cc1)(c1ccc(Cl)cc1)c1ccc(Cl)cc1 | -99*
COc1ccc(CNC(=O)Cn2ncc3c(N4CCN(c5ccccc5)CC4)ncnc32)cc1 | -102*
O=C(Cn1ncc2c(N3CCN(c4ccccn4)CC3)ncnc21)NCc1ccco1 | -97*
Cc1cccc(N2C[C@@H]3CN(c4cccnc4)C(=O)[C@@H]3C2)n1 | 21
CCNC(=O)NC(CC(C)C)c1nnc2n1CCNCC2 (stereo unspecified) | 2
COCC1CN(S(=O)(=O)c2ccccc2C)Cc2cn(C)nc21 (stereo unspecified) | 16
COc1ccc(S(=O)(=O)Nc2ccc3c(c2)C(=O)N([C@H](C)CO)C[C@H](C)[C@H](CN(C)C(=O)Nc2c(C)noc2C)OCCCC[C@@H](C)O3)cc1 | 58
SMILES | Tg IFNy HTS
C[C@@H]1CN([C@@H](C)CO)C(=O)c2c(c3ccccc3n2C)-c2ccccc2CO[C@H]1CN(C)Cc1cccc(C(F)(F)F)c1 | -66
COc1ccccc1-c1n[nH]c(=O)n1CCc1ccccc1F | 5
CCc1ccc(NS(=O)(=O)c2cc3c4c(c2)CCC(=O)N4CCC3)cc1 | -11
O=C(NCCc1csc(-c2ccc(F)cc2)n1)c1ccccc1C(F)(F)F | 46
Cc1cc(Br)ccc1NC(=O)Cn1ncc2c(N3CCC(C)CC3)ncnc21 | -48
Cc1ccc(C(=O)Nc2ccc(-c3nc(Cn4cccn4)c(C)o3)cc2)cc1F | 23
O=C(CN1CCCC1Cn1cccn1)Nc1ccnn1C1CCCC1 (stereo unspecified) | 1
CCc1nnc(CN2CCCC2c2ccc(F)cc2)o1 (stereo unspecified) | 18
COc1ccc(-c2cc(C(=O)Nc3ncc(-c4ccc(F)cc4)n3C)on2)cc1 | -3
OC(CNCc1cc2ccccc2s1)C(F)(F)F (stereo unspecified) | -86*
COc1cc(OC)c(-c2nccn2-c2ccc3n[nH]nc3c2)cc1OC | -44
Cc1nccn1CC1(O)CCN(CC2CCCCC2)CC1 | 23
COc1ccc(C(=O)N2CCC(OCC3=CCCN(C)C3)CC2)cc1 | 3
CCN1CCC2(CC1)OC(=O)C(C)=C2C(=O)Nc1ccccc1Br | 166
CN(C)CC1CCC2(COCCN(C(=O)Cc3cccc(F)c3)C2)O1 (stereo unspecified) | 5
COc1nccc(-c2c(-c3ccc(F)cc3)ncn2C2CCC(O)CC2)n1 (stereo unspecified) | -79*
COc1ccc(NC(=O)CSc2nnc3c(C)cc4ccccc4n23)cc1 | 0
CC(C)CN1C(=O)CCc2cc(NC(=O)c3cc(F)ccc3Cl)ccc21 | -40
Clc1ccc(CSc2cccs2)cc1 | 11
Nc1nc(-c2ccc(-c3ccccc3CN3CCOCC3)cc2)cs1 | 2
COc1ccccc1CNC(=O)c1nc(-c2ccc(C)cc2)n2c1CCCCC2 | -115*
COCC1CN(C(=O)C2=CCCC2)Cc2cnn(C)c21 (stereo unspecified) | -34
CCOc1cc(CNC(=O)c2nc(N3CCOCC3)c3ccccc3n2)ccc1OC | -20
CN(Cc1cc(-c2ccncc2)no1)Cc1cnc(-c2ccccc2)s1 | -2
Cc1c(C(=O)NCCCN2C(C)CCCC2C)oc2ccc3c(c12)C(O)CC1(CCCCC1)O3 (stereo unspecified) | -56

Source: PubChem BioAssay (Broad Institute)
